Data: PubChem BioAssay AID1159580 (chemical genetic matrix, 2015)
Screen size: about 5,500 compounds; about 2,000 (36%) were called active. About 18% were inconclusive and are not listed. Cut-off read from the data, not from the text of the source: active = normalized growth mostly below about 0.91 (no sharp cut-off); inconclusive = no clear call, values can overlap the other calls; inactive = mostly above about 0.92. The list shows a part of the results.

Assay: chemical genetic growth profiling, strain panel (AID 1159580);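 note: tested at 20 µM; growth read once vehicle control cultures reached saturation at 30 °C; 1 = growth at the plate median or of vehicle wells; lower values mean less growth of the strain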
Details: S. cerevisiae deletion strains, growth OD

Measured: normalized growth

COCCCOc1ccnc(CS(=O)c2nc3ccccc3[nH]2)c1C (stereo not drawn)
inactive: locus YHR030C, strain SLT2, active compounds read low 0.94 | locus YHR079C, strain IRE1, active compounds read low 0.93 | locus YJL095W, strain BCK1, active compounds read low 0.913 | locus YJR066W, strain TOR1, active compounds read low 0.907 | locus YLR113W, strain HOG1, active compounds read low 0.909 | locus YNL183C, strain NPR1, active compounds read low 0.879 | locus YOR231W, strain MKK1, active compounds read low 0.93 | locus YPL256C, strain CLN2, active compounds read low 0.897
